In PubChem BioAssay AID435019 (Southern Research Specialized Biocontainment Screening …, 2010):
Hit rate of the full screen: of about 2,300 compounds, about 1,200 (52%) were called active. How the calls were made is not given here. The set was probably picked from earlier hits. Some of the results follow. Entries with a potency or affinity are not part of this list.

Assay: mammalian cell cytotoxicity, dose response, cytotoxicity control for M. tuberculosis inhibitor project (AID 435019);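 further: lower values mean fewer viable cells so more cytotoxicity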
Conditions: cytotoxicity counter-screen; series mostly up to 40 µM

| SMILES | outcome |
| --- | --- |
| COC(=O)C(C)Oc1cc(C)ccc1COc1ccc(-n2nc(C)n(C(F)F)c2=O)cc1 (stereo unspecified) | inactive |
| CC1=NN(c2ccccc2)C(=O)/C1=C\c1c(C)[nH]n(-c2ccccc2)c1=O | inactive |
| Cc1[nH]n(-c2ccccc2)c(=S)c1C=NCCCN=Cc1c(C)[nH]n(-c2ccccc2)c1=S | inactive |
| O=C(NC1CCN(C(=O)N2c3ccccc3Sc3ccccc32)CC1)c1ccccc1F | inactive |
| Oc1ccc(/C=N/NC(=S)N2CCOCC2)cc1 | inactive |
| CC1CCN(c2nc(Cl)nc(Nc3ccc([N+](=O)[O-])cc3)n2)CC1 | inactive |
| O=c1c2cc(Br)cc(Br)c2oc2nc3n(c(=O)c12)CCCS3 | inactive |
| Cc1ccc(C2=NNC3(CCOC(C)(C)C3)S2)cc1 (stereo unspecified) | inactive |
| Cc1cccc2c1N(CCCOc1ccc(C(C)(C)C)cc1)C(=O)C2=O | inactive |
| CCOc1ccc(N/C(C)=C/C(=O)c2ccc3c(c2)OCCO3)cc1 | inactive |
| Cc1ccc(NN=C2c3ccccc3-c3ccccc32)cc1 | inactive |
| CC1(c2nnc(-c3ccncc3)o2)CC(c2ccccc2)=NO1 (stereo unspecified) | inactive |
| Cc1ccnc(NC(=O)COc2ccc3c(c2)CCC3)c1 | inactive |
| O=C1C(Cl)=C(N2CCOCC2)C(=O)N1c1cccc(Cl)c1 | inactive |
| O=C(CN1CCN(c2ccc(F)cc2)CC1)N1CCC(Cc2ccccc2)CC1 | inactive |
| COc1ccc(/C=N/OCC(=O)OCC(=O)N(C)c2ccccc2)cc1 | inactive |
| O=C1C2C(c3ccccc3)(C(=O)N1c1ccc(Cl)cc1)C2(c1ccccc1)c1ccccc1 (stereo unspecified) | inactive |
| CC1(c2ccc(OC(F)F)cc2)NC(=O)N(CC(=O)c2ccc3c(c2)OCO3)C1=O (stereo unspecified) | inactive |
| COc1ccc(NC2(c3ccc(Cl)cc3)C(=O)c3ccccc3C2=O)cc1 | inactive |
| COC(=O)CCn1c(C)cc(C(=O)COc2ccccc2C(N)=O)c1C | inactive |
| c1ccc(-c2ccccc2OCCCCn2ccnc2)cc1 | inactive |
| CCCc1cc2c(cc1NC(=O)c1ccccc1Cl)OCO2 | inactive |
| CCCn1nnnc1NC(=O)c1ccc(C)cc1Cl | inactive |
| Nc1nc(-c2cccc(F)c2)cs1 | inactive |

| SMILES | outcome |
| --- | --- |
| NC1=NC[C@H](Cc2ccc(O)cc2)N1CCc1cccc2ccccc12 | inactive |
| N#CC1=C(N)NC(SCC(=O)c2ccccc2)=C(C#N)C12CCCC2 | inactive |
| CCOC(=O)CSC1=C(C#N)C(c2ccc(C)cc2)C2=C(CCCC2=O)N1 (stereo unspecified) | inactive |
| CCOC(=O)CSc1nnc(NC(=O)c2ccc3c(c2)OCO3)s1 | inactive |
| C=C(C)C1CCC(C)=C1COC(=O)Nc1ccccc1 (stereo unspecified) | inactive |
| CC(C)C(=O)Nc1cccc(-c2nc3ccccc3c(=O)o2)c1 | inactive |
| Cc1ccc(C(=O)OCc2nnc(-c3ccccc3)o2)s1 | inactive |
| CCOC(=O)c1ccc(N2CC(O)=C(c3nc4ccccc4c(=O)[nH]3)C2=N)cc1 | inactive |
| O=C(CSc1nn(-c2ccc(F)cc2)c(=S)s1)NCC1CCCO1 (stereo unspecified) | inactive |
| Cc1nn(-c2ccccc2)c(Cl)c1/C=N/NC(=O)c1ccc(CNc2ccccc2)o1 | inactive |
| Cc1ccc(C(=O)CCC(=O)OCC(=O)Nc2c(C)nn(-c3ccccc3)c2C)cc1 | inactive |
| CCOC(=O)C(/C=C(\C#N)C(=O)OCC)=C(/N)N1CCN(c2ccc(Cl)cc2)CC1 | inactive |
| CCN1CCN(c2oc(COc3ccc(-c4ccccc4)cc3)nc2C#N)CC1 | inactive |
| Clc1ccc(-c2cc3ccccc3nc2N2CCCC2)cc1 | inactive |
| O=C1C2C(C(=O)N1/N=C/c1ccc([N+](=O)[O-])o1)C1C=CC2C12CC2 (stereo unspecified) | inactive |
| COC(=O)CSc1nnc(-c2sc3cc(OC)ccc3c2Cl)n1C | inactive |
| CNC(=O)COC(=O)c1ccc(-c2nc3ccccc3s2)s1 | inactive |
| COc1ccc(COC(=O)CCNC(=O)c2ccc(Cl)cc2)cc1 | inactive |
| CNC(=O)c1csc(-c2ccc(Cl)cc2)n1 | inactive |
| C/C(=N\Nc1ccc(Cl)c(Cl)c1)c1ccc(-n2ccnc2)cc1 | inactive |
| CNc1ncnc2c1ncn2[C@@H]1O[C@H](CO)[C@@H](O)[C@H]1O | inactive |
| O=C(CCSc1ccccn1)c1ccccc1 | inactive |
| O=C(OCC#CCSc1nnc(-c2cccc3ccccc23)o1)c1cccs1 | inactive |
| O=C(CCC(=O)NC1CCCCCCC1)Nc1nnc(C(F)(F)F)s1 | inactive |

| SMILES | outcome |
| --- | --- |
| CCOc1ccc(NC(=S)NC23CN4CN(CN(C4)C2)C3)cc1 | inactive |
| COc1ccc(S(=O)(=O)N(C)CC(=O)NCCCn2ccnc2)cc1Cl | inactive |
| CCCOc1ccc(N2CC(C(=O)Nc3ccccn3)CC2=O)cc1 (stereo unspecified) | inactive |
| Nc1ccc(S(=O)(=O)Nc2cnc3ccccc3n2)cc1 | inactive |
| CCOc1ccc(N2C(=O)CS/C2=C(\C(Cl)=C(Cl)Cl)[N+](=O)[O-])cc1 | inactive |
| COc1ccc(C(=O)Cn2nc(CNc3ccc(Br)cc3)[n+]3c2CCCCC3)cc1 | inactive |
| CCc1nnc(NS(=O)(=O)c2ccc(N/C=C\C(=O)c3cccc(OC)c3)cc2)s1 | inactive |
| COc1ccc(C2CC2/C(C)=N/OC(=O)c2ccc(F)cc2)cc1 (stereo unspecified) | inactive |
| CCCCCC(=O)Nc1cccc2ccccc12 | inactive |
| COc1cc(N=Nc2ccc3ccccc3c2)ccc1O | inactive |
| CCOc1cccc2cc(C(=O)Nc3nccs3)c(=O)oc12 | inactive |
| O=C(O)Cc1cnc[nH]1 | inactive |
| O=C(CCl)c1ccc2c(c1)CCN2C(=O)C1CCCCC1 | inactive |
| C(=C\c1ccccc1)/C=N/Nc1nc2ccccc2s1 | inactive |
| COc1ccccc1/C=C/C1=NC(=C\C=C/c2ccccc2)/C(=O)O1 | inactive |
| COc1ccc(C2CC(=O)C3=C(C2)NC(C)=C(C#N)C3c2ccc(N(C)C)cc2)cc1 (stereo unspecified) | inactive |
| CCOc1ccc(N=CC2=C(O)CC(c3ccco3)CC2=O)cc1 (stereo unspecified) | inactive |
| CCCCCCc1cc2cc(C(=O)NCc3ccccc3)c(=N)oc2cc1O | inactive |
| Nc1c(C(=O)Nc2ccc(Br)cc2)sc2nc(-c3ccco3)ccc12 | inactive |
| Cc1ccc(NC2Sc3ccccc3NC2=O)cc1Cl (stereo unspecified) | inactive |
| O=C(C[n+]1ccccc1)NNc1ccccc1 | inactive |
| CN(C)C(=O)c1ccc(NC(=O)COC(=O)c2cc3c(s2)CCCCC3)cc1 | inactive |
| Cc1ccc(NC(=O)COC(=O)c2ccc(=O)n(Cc3ccccc3)n2)cc1F | inactive |
